# According to the supplement of paper PMC8975748:
# Where a name gives a salt, the structure may show the parent alone. ± gives the standard deviation of the averaged measurements.
# How the values were obtained:
# [1] = system: Saccharomyces cerevisiae BY4741 SeMeCo community; assay: mean cell size (pixel area) (pixels); higher = larger cells; details: 10 µM; 24 h; SM minimal medium
# In short: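 Mean cell pixel area per well was determined by automated confocal microscopy with Harmony analysis of paraformaldehyde-fixed cells. The cells, a Saccharomyces cerevisiae BY4741 community of four plasmids that each complement one auxotrophy and carry a fluorescent marker, were incubated for 24 h with drug at a final 10 µM in SM medium in 384-well plates. Numbers are averaged over 3 replicates. Same SeMeCo high-content imaging drug screen: Selleck FDA-approved drugs at 10 µM, 24 h in SM medium, 384-well plates, 3 replicates.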
# [2] = system: Saccharomyces cerevisiae BY4741 SeMeCo community; assay: z-score of prototroph abundance vs DMSO median; higher = larger share of this subpopulation than in DMSO controls; details: 10 µM; 24 h; SM minimal medium; subpopulation (auxotrophy): Prototroph
# In short: (§1)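 Four plasmids, each restoring a single auxotrophy and encoding a distinct fluorescent protein, were carried by a Saccharomyces cerevisiae BY4741 community. After overnight growth to OD600 1.0 and dilution to 0.3, 70 µl per well was grown for 24 h in minimal SM medium on 384-well plates acoustically predosed with library drugs at 10 µM final. Following paraformaldehyde fixation, automated confocal microscopy was used, with single-auxotroph fluorescent strains defining thresholds and autofluorescence correction. Subpopulation abundance was then scored as a z-score against the vehicle-well median.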
# [3] = system: Saccharomyces cerevisiae BY4741 SeMeCo community; assay: z-score of subpopulation abundance vs DMSO median, subpopulation auxotrophic for M; higher = larger share of this subpopulation than in DMSO controls; details: 10 µM; 24 h; SM minimal medium; subpopulation (auxotrophy): M
# In short: as §1
# [4] = system: Saccharomyces cerevisiae BY4741 SeMeCo community; assay: z-score of subpopulation abundance vs DMSO median, subpopulation auxotrophic for L; higher = larger share of this subpopulation than in DMSO controls; details: 10 µM; 24 h; SM minimal medium; subpopulation (auxotrophy): L
# In short: as §1
# [5] = system: Saccharomyces cerevisiae BY4741 SeMeCo community; assay: z-score of subpopulation abundance vs DMSO median, subpopulation auxotrophic for U; higher = larger share of this subpopulation than in DMSO controls; details: 10 µM; 24 h; SM minimal medium; subpopulation (auxotrophy): U
# In short: as §1
# [6] = system: Saccharomyces cerevisiae BY4741 SeMeCo community; assay: z-score of subpopulation abundance vs DMSO median, subpopulation auxotrophic for H; higher = larger share of this subpopulation than in DMSO controls; details: 10 µM; 24 h; SM minimal medium; subpopulation (auxotrophy): H
# In short: as §1
# [7] = system: Saccharomyces cerevisiae BY4741 SeMeCo community; assay: z-score of subpopulation abundance vs DMSO median, subpopulation auxotrophic for LU; higher = larger share of this subpopulation than in DMSO controls; details: 10 µM; 24 h; SM minimal medium; subpopulation (auxotrophy): LU
# In short: as §1
# [8] = system: Saccharomyces cerevisiae BY4741 SeMeCo community; assay: z-score of subpopulation abundance vs DMSO median, subpopulation auxotrophic for LM; higher = larger share of this subpopulation than in DMSO controls; details: 10 µM; 24 h; SM minimal medium; subpopulation (auxotrophy): LM
# In short: as §1
# [9] = system: Saccharomyces cerevisiae BY4741 SeMeCo community; assay: z-score of subpopulation abundance vs DMSO median, subpopulation auxotrophic for HM; higher = larger share of this subpopulation than in DMSO controls; details: 10 µM; 24 h; SM minimal medium; subpopulation (auxotrophy): HM
# In short: as §1
# [10] = system: Saccharomyces cerevisiae BY4741 SeMeCo community; assay: z-score of subpopulation abundance vs DMSO median, subpopulation auxotrophic for HU; higher = larger share of this subpopulation than in DMSO controls; details: 10 µM; 24 h; SM minimal medium; subpopulation (auxotrophy): HU
# In short: as §1
# [11] = system: Saccharomyces cerevisiae BY4741 SeMeCo community; assay: z-score of subpopulation abundance vs DMSO median, subpopulation auxotrophic for UM; higher = larger share of this subpopulation than in DMSO controls; details: 10 µM; 24 h; SM minimal medium; subpopulation (auxotrophy): UM
# In short: as §1
# [12] = system: Saccharomyces cerevisiae BY4741 SeMeCo community; assay: z-score of subpopulation abundance vs DMSO median, subpopulation auxotrophic for HLU; higher = larger share of this subpopulation than in DMSO controls; details: 10 µM; 24 h; SM minimal medium; subpopulation (auxotrophy): HLU
# In short: as §1
# [13] = system: Saccharomyces cerevisiae BY4741 SeMeCo community; assay: z-score of subpopulation abundance vs DMSO median, subpopulation auxotrophic for HLM; higher = larger share of this subpopulation than in DMSO controls; details: 10 µM; 24 h; SM minimal medium; subpopulation (auxotrophy): HLM
# In short: as §1
# [14] = system: Saccharomyces cerevisiae BY4741 SeMeCo community; assay: z-score of subpopulation abundance vs DMSO median, subpopulation auxotrophic for LUM; higher = larger share of this subpopulation than in DMSO controls; details: 10 µM; 24 h; SM minimal medium; subpopulation (auxotrophy): LUM
# In short: as §1
# [15] = system: Saccharomyces cerevisiae BY4741 SeMeCo community; assay: z-score of subpopulation abundance vs DMSO median, subpopulation auxotrophic for HLUM; higher = larger share of this subpopulation than in DMSO controls; details: 10 µM; 24 h; SM minimal medium; subpopulation (auxotrophy): HLUM
# In short: as §1
# [16] = system: Saccharomyces cerevisiae BY4741 SeMeCo community; assay: z-score of subpopulation abundance vs DMSO median, subpopulation auxotrophic for HL; higher = larger share of this subpopulation than in DMSO controls; details: 10 µM; 24 h; SM minimal medium; subpopulation (auxotrophy): HL
# In short: as §1
# [17] = system: Saccharomyces cerevisiae BY4741 SeMeCo community; assay: z-score of subpopulation abundance vs DMSO median, subpopulation auxotrophic for HUM; higher = larger share of this subpopulation than in DMSO controls; details: 10 µM; 24 h; SM minimal medium; subpopulation (auxotrophy): HUM
# In short: as §1
SMILES,mean cell size [1],z-score of prototroph abundance [2],z-score of subpopulation abundance [3],z-score of subpopulation abundance [4],z-score of subpopulation abundance [5],z-score of subpopulation abundance [6],z-score of subpopulation abundance [7],z-score of subpopulation abundance [8],z-score of subpopulation abundance [9],z-score of subpopulation abundance [10],z-score of subpopulation abundance [11],z-score of subpopulation abundance [12],z-score of subpopulation abundance [13],z-score of subpopulation abundance [14],z-score of subpopulation abundance [15],z-score of subpopulation abundance [16],z-score of subpopulation abundance [17]
CN(C)CCc1c[nH]c2ccc(C[C@H]3COC(=O)N3)cc12 [Zolmitriptan],12.5 ± 0.18,0.27,-0.23,0.2,-0.08,-0.77,-0.9,-0.12,-1.06,-1.01,-0.65,0.09,-0.12,-0.64,0.15,–,–
O=C(O)CCCCCCCC(=O)O [Azelaic acid],–,-0.32,0.44,-0.32,0.62,–,1.26,–,-0.04,0.63,-0.2,0.77,-0.07,-0.32,1.13,-0.5,0.47
CCCOc1ccc2c(c1)CC[C@@H]1[C@@H]2CC[C@]2(C)[C@@H](OC)CC[C@@H]12 [Promestriene],12.5 ± 0.26,-1.13,1.08,0.77,0.31,–,0.62,0.33,0.25,0.21,–,0.6,0.48,1.34,0.24,0.84,–
CO/N=C(\C(=O)N[C@@H]1C(=O)N2C(C(=O)OCOC(=O)C(C)(C)C)=C(/C=C\c3scnc3C)CS[C@H]12)c1csc(N)n1 [Cefditoren Pivoxil],12.3 ± 0.23,-0.6,0.2,1.38,-0.88,–,0.07,1.47,1.45,-0.64,-0.06,0.74,0.31,1.12,0.48,1.56,–
OCCN(CCO)c1nc(N2CCCCC2)c2nc(N(CCO)CCO)nc(N3CCCCC3)c2n1 [Dipyridamole],–,1.3,5.88,4.21,-6.98,3.18,-7.03,10.9,–,-7.22,-8.15,-3.69,11.4,-4.38,-1.34,–,-6.13
C[C@@H]1CC(=O)NN=C1c1ccc(NN=C(C#N)C#N)cc1 [Levosimendan],–,-0.07,-0.05,-0.16,0.92,-0.43,0.42,-0.47,–,0.25,–,-0.67,-0.43,-0.29,-0.43,-0.63,0.67
CC(C)[C@H](N)C(=O)OCC(CO)OCn1cnc2c(=O)[nH]c(N)nc21 (stereo partly drawn) [Valganciclovir HCl],12.7 ± 0.14,0.56,-0.49,0.28,-0.54,0.09,-0.94,-0.45,-0.64,-0.15,-0.83,-0.52,0.99,0.07,-0.35,-0.43,–
C[C@]12CC[C@@H]3c4ccc(O)cc4CC[C@H]3[C@@H]1CC[C@@H]2O [Estradiol],12.7 ± 0.21,–,0.4,-0.14,–,0.3,-0.02,–,-0.39,-1.02,-0.27,0.9,-0.66,0.18,–,-0.05,–
O=C1CCc2ccc(OCCCCN3CCN(c4cccc(Cl)c4Cl)CC3)cc2N1 [Aripiprazole],12.3 ± 0.16,-0.84,0.38,1.13,0.55,0.82,0.61,–,0.47,1.26,0.58,1.16,0.77,–,0.56,1.38,–
OC[C@H]1O[C@H](OCC2O[C@@H](O)[C@H](O)[C@@H](O)[C@@H]2O)[C@H](O)[C@@H](O)[C@H]1O (stereo partly drawn) [Melibiose],12.5 ± 0.29,-0.13,0.28,0.1,–,-0.36,0.81,-0.85,-0.15,0.74,0.56,-0.58,1.11,0.14,1,0.32,–
O=C(c1ccc(OCCN2CCCCC2)cc1)c1c(-c2ccc(O)cc2)sc2cc(O)ccc12 [Raloxifene],12.3 ± 0.38,0.7,-0.22,1.05,-1.73,1.48,-2.15,0.49,0.02,-1.39,-1.32,0.52,–,-0.37,0.09,0.96,-0.2
COc1cc(O)c(C(=O)Nc2nc(C(=O)NCCN(C(C)C)C(C)C)cs2)cc1OC [Acotiamide],12.14 ± 0.12,–,0.17,1.18,-0.39,0.24,0.41,1.66,0.64,-0.06,0.28,1.61,0.73,1.3,1.15,1.99,–
COc1ccc2c3c1O[C@H]1C[C@@H](O)C=C[C@@]31CCN(C)C2 [Galanthamine],12.47 ± 0.052,–,1.21,0.78,-0.51,0.83,0.29,0.45,1.76,0.48,0.1,1.67,1.04,1.02,1.34,–,–
N#Cc1ccc(Oc2ccc3c(c2)COB3O)cc1 [Crisaborole (AN2728)],–,–,-1.21,2.57,0.49,7.63,4.21,2.61,0.93,3.15,-0.21,6.18,3.78,3.54,5.38,5.69,–
C#CCC(Cc1cnc2nc(N)nc(N)c2n1)c1ccc(C(=O)N[C@@H](CCC(=O)O)C(=O)O)cc1 (stereo partly drawn) [Pralatrexate],14.4 ± 0.34,0.41,2.68,3.17,-4.47,3.97,-3.34,3.24,5.98,-3.79,-5.43,0.5,–,-1.33,1.08,4.02,-2.23
